Screening results as filed in PubChem BioAssay.
An excerpt weighted towards active compounds, which were near 1.8% of everything screened.
LYPLA2 inh = blocks human lysophospholipase 2, a PME1 counter-screen; inhibition, % at 5.9 µM; recombinant LYPLA2, FP-Rh probe fluorescence polarization; hit rate 0.38% among 320,000;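 active means inhibition above the screen-wide mean plus 3 SD, limit set per campaign, cut at about 26% in these data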;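 further: 0% = LYPLA2 with DMSO and 100% = wells lacking LYPLA2 enzyme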
Target sequence (O95372 whole entry, looked up): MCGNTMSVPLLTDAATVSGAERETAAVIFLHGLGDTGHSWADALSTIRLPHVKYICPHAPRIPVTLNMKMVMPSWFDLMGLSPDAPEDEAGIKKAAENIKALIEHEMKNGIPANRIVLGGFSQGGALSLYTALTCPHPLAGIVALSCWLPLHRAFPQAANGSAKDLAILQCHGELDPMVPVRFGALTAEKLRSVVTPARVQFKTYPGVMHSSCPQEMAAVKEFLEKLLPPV
PME-1 inh = PME-1 (human) inhibition. Q9Y570. recombinant PME-1, FP-Rh probe fluorescence polarization. inhibition, % at 5.9 µM. hit rate 0.53% among 320,000;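 active means inhibition above the campaign mean of all compounds plus 3 SD, cut at about 26% in these data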;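 further: competitive labeling of PME-1 active site by serine hydrolase directed probe; 0% = PME-1 with DMSO and 100% = wells lacking PME-1 enzyme; inhibitors block probe labeling so polarization falls and inhibition rises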
PAD4 inh = PAD4 (human) enzyme inhibition; recombinant PAD4, RCA probe fluorescence polarization; inhibition, % at 6.36 µM; hit rate 0.41% among 330,000; AID 485272;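 active means percent inhibition above a cutoff equal to the mean of all tested compounds plus 3 SD, cut at about 15% in these data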;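 further: 0% = PAD4 with RCA probe and DMSO and 100% = probe without PAD4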
LYPLA1 counter = LYPLA1 (human) inhibition in PME1 counter-screen | O75608 | recombinant LYPLA1, FP-Rh probe fluorescence polarization | inhibition, % at 5.9 µM | hit rate 0.16% among 320,000 | AID 2174;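 active means inhibition above the mean of all tested compounds plus 3 SD, set per campaign, cut at about 14% in these data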;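 further: inhibitors block serine hydrolase probe labeling of LYPLA1 so polarization falls; 0% = enzyme with DMSO and 100% = wells lacking LYPLA1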
Target sequence (O75608 whole entry, looked up): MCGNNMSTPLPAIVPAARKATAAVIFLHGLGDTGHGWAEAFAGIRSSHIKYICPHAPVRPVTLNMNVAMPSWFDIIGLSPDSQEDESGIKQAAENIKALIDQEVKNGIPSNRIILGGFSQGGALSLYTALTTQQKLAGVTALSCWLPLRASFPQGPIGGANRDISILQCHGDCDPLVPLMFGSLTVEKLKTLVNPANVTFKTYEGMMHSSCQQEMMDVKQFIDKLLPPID
Fam108B counter = Fam108B inhibition, counter-screen for RBBP9 inhibitors; recombinant Fam108B, FP-Rh probe fluorescence polarization; inhibition, % at 9.51 µM; hit rate 0.33% among 300,000; AID 1947;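 active means inhibition above the screen mean inhibition plus 3 SD, computed separately per campaign, cut at about 18% in these data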;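 further: inhibitors lower polarization as less probe binds the enzyme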
GSTO1 counter = counter-screen for RBBP9 inhibitors: inhibitors of human GSTO1; recombinant GSTO1, activity-based probe fluorescence polarization; P78417; hit rate 1.1% among 300,000; inhibition, % at 5.96 µM;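 active means inhibition above the campaign mean inhibition plus 3 SD, cut at about 35% in these data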;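 further: 0% = GSTO1-1 with DMSO and 100% = wells lacking GSTO1-1 enzyme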
Target sequence (P78417 whole entry, looked up): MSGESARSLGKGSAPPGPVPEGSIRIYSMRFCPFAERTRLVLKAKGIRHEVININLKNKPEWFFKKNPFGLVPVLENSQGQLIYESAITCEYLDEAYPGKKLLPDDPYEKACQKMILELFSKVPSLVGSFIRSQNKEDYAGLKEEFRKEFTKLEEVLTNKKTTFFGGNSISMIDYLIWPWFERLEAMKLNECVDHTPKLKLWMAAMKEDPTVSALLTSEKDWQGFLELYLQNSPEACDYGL
GSTO1 inh conf = GSTO1 (human) inhibition, confirmation. shares compounds with GSTO1 counter. recombinant GSTO1, probe fluorescence polarization. inhibition, % at 5.96 µM. hit rate 54% among 2,400;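 active means inhibition above the primary screen's cutoff, its mean inhibition plus 3 SD, cut at about 35% in these data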;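 further: loss of polarization as inhibitors block binding of rhodamine sulfonate ester activity probe; 0% = GSTO1 with DMSO and 100% = wells lacking GSTO1 enzyme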
LYPLA1 confirm = LYPLA1 (human) inhibition, confirmation counter-screen. shares compounds with LYPLA1 counter. recombinant LYPLA1, FP-Rh probe fluorescence polarization. AID 2233. hit rate 69% among 480. inhibition, % at 5.9 µM;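 active means mean inhibition across replicates above the hit cutoff set in the primary screen, cut at about 15% in these data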;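 further: loss of FP-Rh probe labeling of LYPLA1 seen as lower polarization; 0% = LYPLA1 with DMSO and 100% = wells lacking LYPLA1 enzyme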
LYPLA2 confirm = counter-screen for PME1 inhibitors: confirmation of human LYPLA2 inhibitors; shares compounds with LYPLA2 inh; recombinant LYPLA2, FP-Rh probe fluorescence polarization; inhibition, % at 5.9 µM; hit rate 72% among 1,100;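 active means mean inhibition across replicates above the hit cutoff set in the primary screen, cut at about 26% in these data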;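 further: blocked labeling of the enzyme by serine hydrolase FP-Rh probe lowers polarization; 0% = enzyme with DMSO and 100% = wells lacking LYPLA2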
PAD4 confirm = PAD4 (human) inhibition, confirmed | inhibition, % at 6.36 µM | recombinant PAD4, RCA probe fluorescence polarization | hit rate 28% among 1,200 | shares compounds with PAD4 inh;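 active means mean inhibition across replicates above the hit cutoff set by the earlier primary screen, cut at about 15% in these data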;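 further: inhibitors block active-site labeling by the probe so polarization falls; 0% = PAD4 with probe and DMSO and 100% = probe without PAD4 enzyme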
Active calls of the source: *; . = no result shown; ! = repeats disagree.

SMILES	LYPLA2 inh	PME-1 inh	PAD4 inh	LYPLA1 counter	Fam108B counter	GSTO1 counter	GSTO1 inh conf	PAD4 confirm	others
O=C(NC1(O)C(=O)c2ccccc2C1=O)c1ccc(C(F)(F)F)cc1	4.9	7.5	39.9*	-0.9	6.8	84.2*	77.5*	39.9*
CN(C)c1cc(Cl)c2nonc2c1N	6.1	5.9	39.6*	1.2	9.0	60.2*	34.7	-8.8
CCCCC(=Nc1ccc(N)cc1)C1=C(O)C(C(=O)OC)C(C)(C)CC1=O (configuration not stated)	28.5*	40.8*	75.2*	22.8*	13.4	85.8*	3.2	1.9	LYPLA1 confirm=2.8;LYPLA2 confirm=5.2
O=C(c1ccc(Cl)c(S(=O)(=O)N2CCOCC2)c1)N1CCCCCC1	1.2	-4.7	-6.8	-1.2	0.9	4.9	.	.
O=C(c1cc2ccccc2oc1=O)N(c1ccccc1)C1C=CS(=O)(=O)C1 (configuration not stated)	-3.4	-0.9	-3.3	-1.2	1.6	-1.8	.	.
CC(C)NC(=NCc1ccc(Cl)cc1Cl)Nc1ccccc1	4.7	1.2	-0.7	0.2	1.4	5.2	.	.
CCCCSc1nnc(-c2ccccc2)c2ccccc12	-4.4	1.1	5.5	-1.2	2.5	0.3	.	.
CCC(=Nc1ccc(N)cc1)C1=C(O)C(C(=O)OC)C(C)(C)CC1=O (configuration not stated)	18.9	26.5*	73.5*	20.6*	14.0	84.7*	6.3	6.9	LYPLA1 confirm=-0.3
O=[N+]([O-])c1cccc(S(=O)(=O)N2CCCCC2c2cccnc2)c1 (configuration not stated)	4.7	-5.4	0.6	3.4	2.5	5.8	.	.
CC1=C(C)CC(C(=O)NCCc2ccc(F)cc2)C(C(=O)O)C1 (configuration not stated)	-4.1	-0.7	-0.5	-1.1	1.2	6.6	.	.
COc1ccc2nc3ccccc3nc2c1N	-0.6	6.4	24.7*	-0.6	0.2	59.8*	9.2	-3.0
COc1ccc(/C=C/C(=O)NC(=S)N2CCN(c3ccccc3OC)CC2)cc1	-15.7	-8.4	0.0	-6.9	-7.0	3.0	.	.
CC(=O)N(C)c1ccc(N=Cc2cc3c(cc2[N+](=O)[O-])OCO3)cc1	1.4	0.5	-11.6	1.1	-0.1	11.6	.	.
CC1=NN(Cc2ccccc2)C(=O)C1	-7.0	-12.0	70.9*	-0.8	1.3	57.1*	5.8	-5.1
CC(=O)NC1=C(Nc2ccc(N(C)C)cc2)C(=O)c2ccccc2C1=O	-2.3	-0.9	17.5*	-2.3	1.6	46.3*	4.5	-7.1
CCOC(=O)c1c(C)n(C)c2cc([N+](=O)[O-])c(O)c([N+](=O)[O-])c12	-1.0	-0.2	-3.7	0.6	-4.2	9.3	.	.
O=C(Cc1cc(=O)[nH][nH]1)N/N=C/c1c(Cl)cccc1Cl	4.0	-1.0	20.0*!	3.5	-3.7	52.0*	1.5	-4.6
CCOC(=O)CNC(=S)N(Cc1ccc(C)cc1)Cc1ccc(C)o1	1.9	1.7	2.9	-0.3	2.2	-5.1	.	.
O=[N+]([O-])c1cc([N+](=O)[O-])c2nonc2c1Nc1ccc(O)cc1	13.9	11.9	55.1*	5.0	-0.7	64.9*	53.5*	8.4
COc1ccc(OC)c(NC(=O)Nc2ccc(O)c3ccccc23)c1	-3.3	12.9	23.2*	-11.0	6.1	61.4*	-7.0	1.0
Cc1ccnc(SCC(=O)O)n1	2.0	-4.3	0.7	1.0	-1.7	6.5	.	.
COc1ccc(CNC(=O)C2CCCN(S(=O)(=O)c3ccc(-n4cnnn4)cc3)C2)cc1 (configuration not stated)	0.7	-4.3	-2.5	0.7	1.7	3.4	.	.
COc1cc(/C=C/C(=O)OC(C)C(=O)NC2CCCCC2C)cc(Cl)c1OC (configuration not stated)	7.5	-3.1	-1.6	2.5	0.5	-9.4	.	.
O=C1C(Nc2ccccc2)=C(N2CCCCC2)C(=O)c2ccccc21	9.7	4.4	14.9*	3.5	7.8	62.2*	56.2*	-4.5
COc1cccc(C(=O)/C=C/Nc2ccc(NC(C)=O)cc2)c1	-1.2	5.8	-3.1	-0.4	1.5	1.9	.	.
SMILES	LYPLA2 inh	PME-1 inh	PAD4 inh	LYPLA1 counter	Fam108B counter	GSTO1 counter	GSTO1 inh conf	PAD4 confirm	others
CCOc1cc(/C=C2/C(=O)N(c3ccccc3)N=C2C)ccc1OC(=O)c1ccco1	-8.6	1.7	47.0*	-4.4	3.4	65.2*	9.4	-8.4
CC1=NN(c2ccccc2)C(=O)C1	-1.6	0.5	44.9*	1.4	-2.2	71.8*	10.3	-3.0
Cc1cc(C)n2nc(SC(C)C(=O)N3CC(C)OC(C)C3)nc2n1 (configuration not stated)	.	.	-4.4	.	.	.	.	.
O=C(Nc1ccccc1)Nc1ccc(O)c2ccccc12	-8.1	16.2	23.8*	-13.1	10.6	47.0*	37.9*	-10.9
Cn1c(CC(=O)NNC(=O)c2ccc(Cl)nc2)nc2ccccc21	.	.	-0.3	.	.	.	.	.
O=C(c1ccc(Cl)c(S(=O)(=O)N2CCCCCC2)c1)N1CCN(c2ccccc2O)CC1	0.7	1.4	-1.8	-0.8	1.2	5.6	.	.
CC(=O)N1CCn2c3c(c(=O)c4cc(C)ccc42)CCC31 (configuration not stated)	8.6	5.2	46.1*	3.7	9.1	73.2*	56.7*	-2.9
COC(=O)CCC(=O)OC1(C)C(=O)C=C2C=C(C3CC3)N(C3CC3)C=C2C1=O (configuration not stated)	5.4	5.3	25.4*	4.5	1.2	51.8*	19.9	-5.0
C=CCn1c(SCc2ccccc2C#N)nnc1-c1ccccc1O	4.5	-6.2	0.8	-3.4	1.4	5.2	.	.
COc1ccccc1NC1=C(N2CCCCC2)C(=O)c2ccccc2C1=O	4.0	-6.7	37.5*	-1.5	7.0	73.5*	54.2*	1.6
Cc1cc(/C=C2\SC(=S)NC2=O)c(C)n1-c1ccccc1	0.5	-0.5	-9.2	0.2	6.7	24.6	.	.
O=C1C(Cl)=C(NCc2cccnc2)C(=O)c2ccccc21	7.0	4.7	21.4*	-0.1	8.6	76.8*	57.0*	-6.7
CCN1C(=O)[C@H]2[C@@H](c3ccc(-c4ccc(C(C)=O)cc4)cc3)N3CCCC[C@@]3(C(=O)OC)[C@H]2C1=O	-3.7	-1.8	-1.5	-1.5	-3.0	-8.2	.	.
COc1cc(CC(CC(=O)O)CC(C)OCc2ccccc2)cc(OC)c1 (configuration not stated)	2.6	4.0	-0.2	3.0	2.3	-5.0	.	.
